This is an account of results in PubChem BioAssay AID686970 (National Center for Advancing Translational Sciences (NCATS), 2013).

The structures appear in SMILES notation. Out of some 360,000 compounds screened, about 6,000 (1.7%) were called active. About 8% were inconclusive and are not listed. The list comes from a sample in which actives are over-represented; it also holds similar structures and randomly drawn compounds. Unmarked numbers belong to inactive results. The call rests on the fitted dose curve; in most records, active means well fitted cell-killing curve with a large enough effect; inconclusive means small, poorly fitted or top-dose-only effect, or effect the other way; inactive means flat fitted curve, though single readings scatter.
Potency means the concentration at half of the fitted maximal effect.

This test in a line: qHTS for induction of synthetic lethality in tumor cells producing 2HG: qHTS for the HT-1080-NT fibrosarcoma cell line.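 Further: NT is the 2HG producing partner of a matched IDH1 knockdown line; nearly all actives have a fitted effect of over 55% in size.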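 On activity, negative = less viability: 0% = DMSO-treated cells and -100% = media-only wells without cells.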 The following applies: HT-1080-NT fibrosarcoma viability, CellTiter-Glo ATP luminescence, 48 h; series mostly up to 46.1 µM; activity, negative = less viability: at the top concentration. A digest of the protocol: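 Luminescent CellTiter-Glo readout after 48 hours of compound exposure at 37 degrees C defined viability of HT-1080-NT cells. Activity was normalized to DMSO wells and cell-free media wells; concentration-response curves were fitted and assigned curve classes.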
Background: qHTS replaces the single test concentration by a dilution series.
As for `CC1(C(=O)NS(=O)(=O)c2ccc(C#N)cc2)CCN1C(=O)c1ccc(C2CCCCC2)cc1` (configuration not stated), the “activity, negative = less viability” value was -12.9%.
Same read-out and setting: to `COC(=O)[C@@]1(Sc2ccc(C)cc2)CC(=O)N(c2cccc(SC)c2)[C@@H]1c1ccccc1` belongs -37.1%.
For `CCN(CCCCOC(=O)c1ccc(OC)c(OC)c1)C(C)Cc1ccc(OC)cc1` (configuration not stated), the Potency is 18.4 µM (active).
`CCC1NC(=O)c2cccnc2-n2c1nc1ccc(C)cc1c2=O` (configuration not stated): the “activity, negative = less viability” value was 16.5%.
On to `CCN(CC)C(=O)C1=C(C)N(Cc2ccccc2)C(=O)C(CC(=O)NC(c2ccccc2)c2ccccc2)C1` (configuration not stated), for which the “activity, negative = less viability” value was 0.296%.
Consider `CC(=O)c1cc(CN2CCC(C(=O)Nc3cccc(-c4cscn4)c3)CC2)cs1`, for which the “activity, negative = less viability” value is -13.4%.
Same read-out and setting: with `Cc1ccccc1Cn1c(C)c(C(=O)NCc2cccc(C(F)(F)F)c2)sc1=O` the figure was 4.34%.
Regarding `O=C(COC(=O)c1cccc(Cl)c1Cl)NC1CCCCCC1`, the “activity, negative = less viability” value is -0.557%.
On to `CC1=C(C(=O)N(C)C)CC(CC(=O)NCCN2CCOCC2)C(=O)N1Cc1ccccc1` (configuration not stated), for which the “activity, negative = less viability” value was 13%.
On to `Cc1cccc(NC(=O)CSc2nc3[nH]ncc3c(=O)[nH]2)c1`, for which the “activity, negative = less viability” value was 2.75%.
For `C/C(=N\Nc1ccc(Cl)nn1)c1ccccc1O`, the Potency was 0.731 µM (active).
With `Cc1ccc(CNC(=O)Nc2nnc([C@H]3C[C@H](O)[C@@H](CO)O3)s2)cc1`, the “activity, negative = less viability” value was 9.37%.
For the compound `COc1ccc(Nc2ccc3ccccc3c2)cc1`, the “activity, negative = less viability” value is -25.9%.
Turning to `CCCCCCN1C[C@H](O)[C@@H](n2cc(C3CC3)nn2)C[C@@H]1c1ccc(Cl)cc1`, the “activity, negative = less viability” value was -1.63%.
`Cc1ccc(C(=O)Nc2c(-c3ccccc3)[nH][nH]c2=O)cc1`: the “activity, negative = less viability” value is 18.6%.
For the compound `CCc1ccc(OCC2c3cc(OC)c(OC)cc3CCN2C(C)=O)cc1` (configuration not stated), the Potency was 16.4 µM (active).
For the compound `COc1ccccc1NC(=O)[C@H](COCc1ccccc1)NC(=O)OC(C)(C)C`, the “activity, negative = less viability” value is 6.66%.
Still for that read-out and setting: to `NC(=O)CSc1nnc(NC(=O)c2ccc3ccccc3c2)s1` belongs 10.5%; to `COc1cccc(C(=O)Nc2nnc(S(=O)(=O)N3CCCCC3)s2)c1`, -9.49%.
As for `Cc1cccc(-n2ncc3c(=O)[nH]c(SCC(=O)Nc4cc(C)on4)nc32)c1`, the “activity, negative = less viability” value was 9.3%.
Still for that read-out and setting: to `O=C(NCC1CCN(Cc2ccccc2Cl)CC1)Nc1cccc(Cl)c1` belongs -26.3%.
Regarding `CCc1ccc(C(CNc2nc(C(F)(F)F)nc3ccccc23)N(C)C)cc1` (configuration not stated), the Potency is 23.1 µM (active).
In the case of `CCN(CC)C(=O)CCC(=O)Nc1ccc(C(=O)OC)cc1`, the “activity, negative = less viability” value was -1.07%.
With `CCN(C(=O)Nc1cccc2ccccc12)c1ccccc1`, the “activity, negative = less viability” value is -0.44%.
For the compound `O=C(Nc1ccc(Cl)cc1)Nc1nnc(/C=C/c2ccccc2)s1`, the “activity, negative = less viability” value is -3.6%.
Still for that read-out and setting: to `CCc1ccccc1OCC(=O)Nc1nnc(C2CC2)s1` belongs 6.09%; to `NCCCCC(C(=O)O)N(C(=O)OCc1ccccc1)C(=O)OCc1ccccc1` (configuration not stated), 5.55%.
On to `CC1=C(C(=O)N2CCOCC2)CC(CC(=O)NCCCN(C)C)C(=O)N1Cc1ccc(C(C)(C)C)cc1` (configuration not stated), for which the “activity, negative = less viability” value was 14.2%.
Still for that read-out and setting: to `O=C(NC(=S)NC1CCCCC1)c1ccc(Cl)cc1` belongs -10.4%.
As to `CN1CCN(C2Cc3ccc(Cl)cc3Sc3ccc(F)cc32)CC1` (configuration not stated), the Potency was 14.6 µM (active).
On to `C/C(=N\NC(=O)c1ccoc1C)c1ccccc1O`, for which the Potency is 3.26 µM (active).
Turning to `O=[N+]([O-])c1ccc(NS(=O)(=O)c2ccccc2)c(Cl)c1`, the Potency is 6.51 µM (active).
In the case of `COc1ccc(-c2sc3ccc(OC)cc3c2C#Cc2ccccn2)cc1`, the “activity, negative = less viability” value is -11.5%.
On to `COc1cc(C(=O)N(C)Cc2cccc(OC)c2OC)ccc1OCC(=O)Nc1cccc(C(F)(F)F)c1`, for which the Potency was 8.2 µM (active).
For `COc1ccc2sc(-c3ccc(S(C)(=O)=O)cc3)c(-c3ccc(C(N)=O)cc3)c2c1`, the “activity, negative = less viability” value was -27.8%.
Take `CCC1(CC)Cc2ccccc2-c2nc(CCl)[nH]c(=O)c21`: the “activity, negative = less viability” value was -27.6%.
On to `Cc1ccc(NS(=O)(=O)c2ccc(C(C)(C)C)cc2)cn1`, for which the “activity, negative = less viability” value was 1.12%.
Regarding `COc1cc(C(=O)N2CCOC23CCN(Cc2ccccc2)CC3)cc(OC)c1OC`, the “activity, negative = less viability” value was 0.0161%.
`OC(c1ccccc1)c1nc(-c2cnc3ccccc3c2)cs1` (configuration not stated): the “activity, negative = less viability” value was 2.55%.
Consider `O=C(C[C@H]1CC[C@@H](NC(=O)c2ccncc2)[C@@H](CO)O1)NCC1CC1`, for which the “activity, negative = less viability” value is 25.8%.
As for `O=C(NN=Cc1ccccc1O)NN=Cc1ccccc1O`, the Potency is 8.2 µM (active).
Take `O=C1[C@H]2[C@@H](c3ccc(C(F)(F)F)cc3)N[C@]3(CCCN(Cc4ccc(Cl)cc4)C3=O)[C@H]2C(=O)N1Cc1ccccc1`: the “activity, negative = less viability” value was -17.1%.
For the compound `CC(=O)Nc1ccc(Nc2c3ccccc3nc3ccccc23)cc1`, the Potency is 14.6 µM (active).
As for `CC1(C(=O)Nc2cccc3cccnc23)CCN1C(=O)CCC1CCCC1` (configuration not stated), the “activity, negative = less viability” value is -2.99%.
For `O=C(COc1ccc(S(=O)(=O)Nc2cccc(C(F)(F)F)c2)cc1)N1CCOCC1`, the “activity, negative = less viability” value was -3.05%.
For the compound `OC[C@@H]1CN(Cc2ccc(Cl)cc2)C[C@H](n2cnc3c(NCc4ccncc4)ncnc32)O1`, the “activity, negative = less viability” value is -7.01%.
In the case of `COCCNC(=O)c1cc2c(Br)ccc(Br)c2nc1N`, the “activity, negative = less viability” value was -6.43%.
As for `CC1(C)C2CCC1(C)C(OC(=O)c1ccc(O)cc1)C2` (configuration not stated), the “activity, negative = less viability” value is 17.4%.
As to `CC(OC(=O)c1ccc(NC(=O)CC#N)cc1)C(=O)Nc1ccc(S(=O)(=O)N2CCCC2)cc1` (configuration not stated), the “activity, negative = less viability” value was -0.404%.
For the compound `O=C(NC1CCCC1)C1CCN(C(=O)Nc2cccc(Cl)c2)CC1`, the “activity, negative = less viability” value was 3.08%.
As for `COc1cccc(OCc2cc(C(=O)N3CCN(C(=O)c4ccco4)CC3)no2)c1`, the “activity, negative = less viability” value is 6.57%.
As for `COc1ccc(-c2c(C)cc3oc(=O)cc(-c4ccccc4)c3c2C)cc1OC`, the “activity, negative = less viability” value is 7.56%.
On to `O=C(Nc1nnc(S(=O)(=O)N2CCCCCC2)s1)c1cccc(Br)c1`, for which the Potency is 23.1 µM (active).
Take `Nc1nc(NCC2CCCO2)nc(Nc2ccccc2F)c1[N+](=O)[O-]` (configuration not stated): the “activity, negative = less viability” value is -0.899%.
As to `CCOC(=O)CNC(=O)N1c2ccccc2Sc2ccccc21`, the “activity, negative = less viability” value was 0%.
Take `COc1cccc(C(=O)Nc2ccc3nc4n(c(=O)c3c2)CCCCC4)c1`: the “activity, negative = less viability” value is 0.489%.
As to `CCc1nc2c(OCCOc3ccccc3)cccn2c1N(C)C(=O)c1ccccc1F`, the Potency entry is “inactive”.
Consider `CC1=C(C(=O)N(C(C)C)C(C)C)CC(CC(=O)NCC2CCCCC2)C(=O)N1Cc1ccccc1` (configuration not stated), for which the “activity, negative = less viability” value is 1.17%.
On to `O=C1CCC(C(=O)OCC(=O)Nc2ccc(OC(F)F)cc2)=NN1`, for which the “activity, negative = less viability” value is -0.926%.
`NC(Cc1ccc(F)cc1)c1csc(Nc2nncc3ccccc23)n1` (configuration not stated): the Potency was 23.1 µM (active).
As to `COc1ccc(CN2C(=O)C(CC(=O)NCCN3CCOCC3)CC(C(=O)N(C(C)C)C(C)C)=C2C)cc1` (configuration not stated), the “activity, negative = less viability” value was 1.88%.
On to `Cc1ccc(SCC(=O)NC(=O)NCc2ccco2)c(C)c1`, for which the “activity, negative = less viability” value is -4.84%.
